# Shown are actives, neighbours in structure and some others; about 2.4% of the full set was active somewhere.
# STAT3 SMM: STAT3 (human) binding; P40763; Small molecule microarray, His-STAT3 binding, anti-His fluorescence; calls only; 17,000 tested, 0.2% active;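 active = compounds whose four printed spots each show fluorescence over background unusually high for their array block, chance value under 7%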
# Target sequence (P40763 whole entry, looked up): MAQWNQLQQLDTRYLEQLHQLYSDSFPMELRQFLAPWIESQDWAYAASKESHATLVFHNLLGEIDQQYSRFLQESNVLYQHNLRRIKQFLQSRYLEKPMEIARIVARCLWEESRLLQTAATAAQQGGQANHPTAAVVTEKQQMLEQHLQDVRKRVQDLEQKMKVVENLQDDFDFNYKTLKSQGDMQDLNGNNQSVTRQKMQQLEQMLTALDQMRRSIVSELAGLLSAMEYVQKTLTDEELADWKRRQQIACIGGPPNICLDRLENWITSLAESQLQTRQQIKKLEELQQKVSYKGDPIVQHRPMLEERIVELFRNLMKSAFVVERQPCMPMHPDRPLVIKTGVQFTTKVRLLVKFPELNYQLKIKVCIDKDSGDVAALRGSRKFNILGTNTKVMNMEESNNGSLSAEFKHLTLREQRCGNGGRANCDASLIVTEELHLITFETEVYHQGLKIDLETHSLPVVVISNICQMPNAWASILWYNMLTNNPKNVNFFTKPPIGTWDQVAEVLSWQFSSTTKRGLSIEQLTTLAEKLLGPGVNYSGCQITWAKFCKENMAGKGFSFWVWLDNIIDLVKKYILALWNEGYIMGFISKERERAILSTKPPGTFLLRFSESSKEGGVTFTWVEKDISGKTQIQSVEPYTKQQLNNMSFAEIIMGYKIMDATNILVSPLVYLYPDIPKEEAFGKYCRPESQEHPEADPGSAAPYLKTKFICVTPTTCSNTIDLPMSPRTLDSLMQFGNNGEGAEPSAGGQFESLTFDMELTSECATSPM
# NFkB SMM: binders of human NF-kappa-B p105; 17,000 tested, 1.3% active; P19838; Small molecule microarray, anti-His fluorescence binding; AID 624139; calls only;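 active = spot fluorescence over background significantly raised, with a chance value under 7% in all four replicate spots of the compound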;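 note: probe protein is his-tagged human p50 processed subunit at 1 µg/ml; raw spot fluorescence signals with no normalization applied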
# c-Myc SMM: binders of human c-Myc. P01106. small molecule microarray, His-c-Myc binding, anti-His fluorescence. calls only. 17,000 tested, 1.5% active. AID 624141;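 active = spot fluorescence over background with P-value below 7% in all four replicate spots, showing protein binding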;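 note: score is binary with 100 for all four spots passing and 0 otherwise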
# mut p53 SMM: binders of human mutant p53; small molecule microarray binding, anti-GST fluorescence; 17,000 tested, 0.4% active; calls only;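 active = compounds whose four printed spots each glow above background more than chance allows, each with a p-value under 7%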
# * = called active by the depositor; i = inactive; + = active, no number.
SMILES,STAT3 SMM,NFkB SMM,c-Myc SMM,mut p53 SMM
CC(=O)Nc1ccc(C(=O)CSc2nc3ccccc3o2)cc1,i,i,i,i
CC1=C(C)CC(C(=O)Nc2cccc3ccccc23)C(C(=O)O)C1 (configuration not stated),i,i,i,i
CO[C@H]1/C=C\O[C@@]2(C)Oc3c(C)c(O)c4c(O)c(c(/C=N\N5CCN(C)CC5)c(O)c4c3C2=O)NC(=O)/C(C)=C\C=C/C(C)[C@H](O)[C@@H](C)[C@@H](O)[C@@H](C)[C@@H](OC(C)=O)[C@@H]1C (some centres not stated),i,+,i,i
CC1(C)CC[C@]2(C(=O)O[C@@H]3O[C@H](CO)[C@@H](O)[C@H](O)[C@H]3O)CC[C@]3(C)C(=CCC4[C@@]5(C)CC[C@H](O[C@@H]6OC[C@H](O)[C@H](O)[C@H]6O[C@@H]6O[C@H](CO)[C@@H](O)[C@H](O)[C@H]6O[C@@H]6OC[C@H](O)[C@H](O)[C@H]6O)[C@@](C)(CO)C5CC[C@]43C)C2C1 (some centres not stated),i,+,i,i
COc1cc(OC)c(NC(=O)CSc2nnc(-c3ccccc3)n2-c2ccccc2)cc1Cl,i,i,i,i
COc1ccccc1NC(=O)c1ccccc1NC(=O)CCc1ccccc1,i,i,i,i
CC(C)NC(=O)N(C)C[C@@H]1OCCCC[C@@H](C)Oc2ccc(NC(=O)Nc3ccc(C(F)(F)F)cc3)cc2C(=O)N([C@@H](C)CO)C[C@H]1C,i,i,i,i
CSc1cccc(NC(=O)CSc2nnc(-c3ccc(Br)cc3)n2C)c1,i,i,i,i
COC(=O)[C@]1(CO)N=C(c2ccc(OCCCO)cc2)O[C@@H]1c1ccccc1N=[N+]=[N-],i,i,i,i
COc1ccc2nc(NCc3ccc(OC)c(OC)c3OC)sc2c1,i,i,i,i
Clc1ccccc1OCCSc1nnc(-c2cccnc2)n1-c1ccccc1,i,i,i,i
C=CCOC(=O)[C@H]1[C@@H]2C(=O)O[C@@H](c3ccccc3)[C@@H](c3ccccc3)N2[C@@H](c2ccc(OCCOC(=O)[C@@H]3C[C@@H]4C(=O)N[C@@H](Cc5ccccc5)C(=O)N4[C@@H]3c3cccc(OCCO)c3)cc2)[C@]12C(=O)Nc1ccccc12,i,+,i,i
COc1ccc(NCC(O)Cn2ccc3ccccc32)cc1 (configuration not stated),i,i,i,i
COC(=O)C1=C2CC[C@H](CO)NC(=O)N[C@H](Cc3ccccc3)C(=O)NCc3cn(nn3)C[C@@H](Cc3ccccc3)NC(=O)c3oc(c(C(=O)OC)c3C(=O)OC)CC[C@H](CO)NC(=O)N[C@H](Cc3ccccc3)C(=O)NCc3cn(nn3)C[C@@H](Cc3ccccc3)NC(=O)C(=C1C(=O)OC)O2,+,i,i,i
C[C@H](CO)N1C[C@H](C)[C@@H](CN(C)CC2CCCCC2)Oc2ccc(NC(=O)Nc3ccc4c(c3)OCO4)cc2C1=O,i,+,+,+
C[C@]12CCC(=O)C=C1CC[C@@H]1C2CC[C@@]2(C)C1CC[C@@H]2C(=O)CO (some centres not stated),i,i,i,+
C[C@@H]1CCCCO[C@@H](CN(C)Cc2ccc(C(F)(F)F)cc2)[C@@H](C)CN([C@H](C)CO)C(=O)c2cc(NC(=O)C3CCCCC3)ccc2O1,i,i,i,i
C[C@@H]1O[C@@H](O[C@H]2[C@H](O[C@H]3CC[C@@]4(C)C(CC[C@]5(C)C4C=C[C@]46OC[C@@]7(CCC(C)(C)C[C@H]74)[C@@H](O)C[C@]65C)[C@]3(C)CO)O[C@H](CO)[C@@H](O)[C@@H]2O[C@@H]2O[C@H](CO)[C@@H](O[C@@H]3O[C@@H](C)[C@H](O)[C@@H](O)[C@H]3O)[C@H](O)[C@H]2O)[C@H](O)[C@H](O)[C@H]1O (some centres not stated),i,+,+,i
C[C@]12C[C@H](O)C3C(CC[C@@H]4C[C@H](O)CC[C@]34C)C1CC[C@@H]2C(=O)CO (some centres not stated),i,i,i,i
CCC(C)CCC(O)C1=C(C)C(O)OC1=O (configuration not stated),i,i,i,i
CC(Oc1ccc(C(=O)Nc2ccc(Cl)cc2)cc1)C(=O)Nc1cc(Cl)ccc1Cl (configuration not stated),i,i,i,i
CC(C)NC(=O)N(C)C[C@@H]1OCCCC[C@H](C)Oc2ccc(NC(=O)Nc3ccc(C(F)(F)F)cc3)cc2C(=O)N([C@@H](C)CO)C[C@@H]1C,i,+,+,i
C[C@@H]1CCCCO[C@H](CN(C)C(=O)CCC(F)(F)F)[C@H](C)CN([C@@H](C)CO)C(=O)c2cc(NC(=O)Cc3ccccc3)ccc2O1,i,+,+,i
CC(=O)c1ccc(NC(=O)Cn2cnc3ccccc3c2=O)cc1,i,i,i,i
C=CCOC(=O)[C@H]1[C@@H]2C(=O)O[C@@H](c3ccccc3)[C@@H](c3ccccc3)N2[C@@H](c2ccc(OCCOC(=O)[C@@H]3C[C@@H]4C(=O)N[C@@H](CC(C)C)C(=O)N4[C@@H]3c3cccc(OCCO)c3)cc2)[C@]12C(=O)Nc1ccc(I)cc12,i,+,i,+
SMILES,STAT3 SMM,NFkB SMM,c-Myc SMM,mut p53 SMM
Cc1noc(C)c1S(=O)(=O)Nc1ccc2c(c1)CC(=O)N([C@H](C)CO)C[C@@H](C)[C@@H](CN(C)Cc1ccc(-c3ccccc3)cc1)O2,+,i,+,i
C[C@H](CO)N1C[C@H](C)[C@@H](CN(C)CC2CC2)OCCCC[C@H](C)Oc2ccc(NC(=O)NC3CCCCC3)cc2C1=O,i,i,i,i
C[C@@H]1CN([C@@H](C)CO)C(=O)c2cc(NC(=O)c3ccncc3)ccc2O[C@@H](C)CCCCO[C@@H]1CN(C)C(=O)CCC(F)(F)F,i,+,i,i
COC(Cc1nc2ccccc2s1)C(=O)O (configuration not stated),i,i,+,i
C[C@H](CO)N1C[C@H](C)[C@H](CN(C)C(=O)Nc2ccc(C(F)(F)F)cc2)OCCCC[C@H](C)Oc2ccc(NS(C)(=O)=O)cc2C1=O,i,i,i,i
c1ccc(Cn2ccnc2SCc2nnc(-c3ccccc3)o2)cc1,i,i,+,+
COc1ccc(-c2noc(CCCN3C(=O)c4ccccc4C3=O)n2)cc1OC,i,i,i,i
Cc1noc(C)c1NC(=O)Nc1ccc2c(c1)C(=O)N([C@@H](C)CO)C[C@H](C)[C@@H](CN(C)C(=O)C1CCCCC1)OCCCC[C@H](C)O2,i,i,+,i

# Source: PubChem
